Measurements as given in PubChem BioAssay (NCI).
This is part of a sample that, as a whole, favours compounds with a hit. Of some 79,000 tested, about 15% had one in any assay. Unmarked numbers belong to inactive results. Active and inactive are the calls of the source. Cut-off read from the data, not from the text of the source: active = growth inhibition above about 70%; inactive = the rest.

Columns and labels:
[1] = NCI Yeast Anticancer Drug Screen. Data for the rad50 strain (AID 155);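 note: 0% = growth of vehicle-only cultures of the same strain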; settings: S. cerevisiae rad50 strain growth inhibition, active compounds read high
Outline: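 Yeast carrying a defined DNA repair defect were exposed to test compounds, and growth was compared with vehicle-treated controls to give percent inhibition.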

[2] = NCI Yeast Anticancer Drug Screen. Data for the mec2-1 strain (AID 157); settings: S. cerevisiae mec2-1 strain, active compounds read high
Outline: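 Each compound was tested on mec2-1 yeast, a strain altered in DNA damage repair or cell cycle control. Growth inhibition is reported relative to vehicle.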

[3] = NCI Yeast Anticancer Drug Screen. Data for the sgs1 mgt1 strain (AID 161);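 note: 0% = growth of cultures given vehicle only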; settings: S. cerevisiae sgs1 mgt1 strain, active compounds read high
Outline: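 Test agents were incubated with a DNA-repair-mutant yeast strain. Growth was then read and compared against vehicle-treated controls.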

[4] = NCI Yeast Anticancer Drug Screen. Data for the cln2 rad14 strain (AID 165);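 note: 0% = growth equal to vehicle treated cultures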; settings: S. cerevisiae cln2 rad14 strain, active compounds read high
Outline: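 Test compounds were added to cln2 rad14 yeast cultures; inhibition of growth was then determined by comparison with vehicle treatment.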

[5] = NCI Yeast Anticancer Drug Screen. Data for the bub3 strain (AID 167); settings: S. cerevisiae bub3 mutant strain, active compounds read high
Outline: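 Compounds were applied to a genetically altered yeast strain carrying a cell-cycle control defect. Growth inhibition was scored against vehicle-treated controls.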

[6] = NCI Yeast Anticancer Drug Screen. Data for the mlh1 rad18 strain (AID 175); settings: S. cerevisiae mlh1 rad18 strain growth inhibition, active compounds read high
Outline: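 Inhibition values reflect reduced growth of mutant yeast versus vehicle-treated controls following compound exposure; the mutations affect DNA damage repair.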

[7] = at 5.0 µM (retest, dose inferred, filed as 0.5)
[8] = at 50.0 µM (retest, dose inferred, filed as 5.0)

Compound	growth inhibition [1, 7]	growth inhibition [1, 8]	growth inhibition ([1]; at 50.0 µM)	growth inhibition [2, 7]	growth inhibition [2, 8]	growth inhibition ([2]; at 50.0 µM)	growth inhibition [3, 7]	growth inhibition [3, 8]	growth inhibition ([3]; at 50.0 µM)	growth inhibition [4, 7]	growth inhibition [4, 8]	growth inhibition ([4]; at 50.0 µM)	growth inhibition [5, 7]	growth inhibition [5, 8]	growth inhibition ([5]; at 50.0 µM)	growth inhibition [6, 7]	growth inhibition [6, 8]	growth inhibition ([6]; at 50.0 µM)
O=[N+]([O-])c1ccc(C2=CSc3ccccc3N2)cc1	-17%	6%	49.7%	-30%	-5%	59.4%	-11%	-7%	58%	11%	25%	22.9%	-16%	19%	73.4% (active)	-43%	31%	58.2%
C=CCOc1ccc2c(c1)CC=C1[C@@H]2CC[C@]2(C)C(=N\O)/C(=N/O)C[C@@H]12	10%	95% (active)	98.8% (active)	-7%	99% (active)	99.1% (active)	-9%	99% (active)	99% (active)	-2%	99% (active)	98.1% (active)	1%	99% (active)	98.8% (active)	45%	99% (active)	99% (active)
S=C(N/N=C/c1ccccn1)Nc1ccccn1	-1%	99% (active)	90.8% (active)	-2%	99% (active)	92.9% (active)	3%	99% (active)	91.5% (active)	-15%	98% (active)	88.5% (active)	-2%	98% (active)	90.9% (active)	-3%	96% (active)	90.1% (active)
CCOC(=O)NC(NC(=O)OCC)C(=O)Nc1cccc2c(OC(=O)C(NC(=O)OCC)NC(=O)OCC)c(N=Nc3ccc(S(=O)(=O)Nc4nccs4)cc3)cc(N=Nc3ccc(S(=O)(=O)Nc4nccs4)cc3)c12 (tested in a mixture with another compound)	94% (active)	43%	78.7% (active)	97% (active)	59%	74.9% (active)	96% (active)	58%	65.8%	95% (active)	70% (active)	70.3% (active)	95% (active)	59%	61.8%	88% (active)	29%	83.1% (active)
COC1(OC)CNC(C(=O)O)C1 (configuration not stated)	-154%	-139%	19.1%	-44%	-45%	2.65%	-66%	-59%	18.2%	-54%	-49%	2.4%	-71%	-66%	21.4%	-141%	-111%	13.3%
c1ccc(C[n+]2cccc(-c3cc4ccccc4[nH]3)c2)cc1	12%	14%	-21.7%	0%	-42%	-24.6%	-9%	17%	-45.2%	-46%	-23%	77.3% (active)	-17%	-9%	-43.5%	-1%	13%	-3.55%
CC(C)c1ccc2nc3ccc(C(=O)NCCN4CCN(c5ccccc5)CC4)cn3c(=O)c2c1	18%	97% (active)	12.1%	-9%	98% (active)	16.6%	18%	99% (active)	13.2%	3%	97% (active)	-7.8%	14%	98% (active)	-7.5%	4%	97% (active)	5.15%
NC(=O)/C(=N\NC(=O)c1cc2ccccc2cc1O)C1C(=O)N(c2ccccc2)N=C1N (configuration not stated)	15%	15%	71.5% (active)	6%	6%	43.4%	7%	7%	20.7%	16%	16%	11.7%	2%	2%	50.1%	25%	25%	67.4%
CCN(CC)c1ccc(N=Nc2ccc(-c3nc4cccn(C)c-4n3)cc2)cc1	8%	8%	80.2% (active)	-5%	-5%	79.2% (active)	-13%	-13%	76.7% (active)	-2%	-2%	80.2% (active)	9%	9%	84.3% (active)	-4%	-4%	82% (active)
CCC(C(=O)C(C)C(O)C(C)CCc1ccc(C)c(O)c1C(=O)O)C1OC(CC)(C2CCC(O)(CC)C(C)O2)CC1C (configuration not stated)	28%	96% (active)	88.2% (active)	56%	98% (active)	90.7% (active)	40%	97% (active)	90% (active)	73% (active)	98% (active)	89.2% (active)	64%	98% (active)	88.7% (active)	28%	97% (active)	88.2% (active)
CC1N=C(Cc2ccccc2)SC1C (configuration not stated)	-2%	81% (active)	74.5% (active)	-5%	85% (active)	86.1% (active)	0%	87% (active)	86.8% (active)	-9%	85% (active)	88% (active)	0%	83% (active)	88.3% (active)	-1%	84% (active)	85.8% (active)
c1ccc2c(c1)Nc1ccccc1[P+]21c2ccccc2Nc2ccccc21	98% (active)	99% (active)	82.8% (active)	99% (active)	99% (active)	98.8% (active)	99% (active)	99% (active)	59.4%	99% (active)	99% (active)	84.3% (active)	99% (active)	99% (active)	98.7% (active)	99% (active)	99% (active)	98.6% (active)
CCOC(=O)C(CO)c1nc2c([nH]c1=O)c(=O)n(C)c(=O)n2C (configuration not stated)	5%	18%	29.9%	14%	17%	43.5%	33%	60%	50.5%	-4%	5%	-2.95%	6%	39%	52.9%	17%	18%	83.5% (active)
COc1cccc(C2c3cc4c(cc3OC(NNS(=O)(=O)c3ccc(C)cc3)C2C)OCO4)c1O (configuration not stated)	-7%	94% (active)	75.4% (active)	-10%	81% (active)	85.6% (active)	-4%	95% (active)	92.2% (active)	9%	88% (active)	87.2% (active)	-20%	92% (active)	54%	6%	94% (active)	85.5% (active)
O=[N+]([O-])c1ccc(-n2ncc3cccnc32)c([N+](=O)[O-])c1	1%	99% (active)	99% (active)	-12%	99% (active)	93.6% (active)	2%	100% (active)	99.3% (active)	-1%	98% (active)	46.9%	33%	99% (active)	92% (active)	26%	100% (active)	99.5% (active)
CC(CO)[C@H]1OC(=O)C=C2[C@@]13O[C@@H]3[C@H]1OC(=O)[C@@]3(C)[C@H]4O[C@H]4C[C@@]2(C)[C@@H]13 (some centres not stated)	51%	98% (active)	89.8% (active)	47%	99% (active)	91% (active)	58%	97% (active)	88.2% (active)	59%	98% (active)	89.5% (active)	66%	98% (active)	88.8% (active)	61%	97% (active)	89.8% (active)
O=C(C[n+]1ccc2ccccc2c1)c1ccc(-c2ccccc2)cc1	-5%	97% (active)	98.2% (active)	-2%	98% (active)	97.8% (active)	-3%	97% (active)	98% (active)	-4%	96% (active)	96.8% (active)	-5%	98% (active)	98.5% (active)	-7%	98% (active)	97.8% (active)
CCOc1ccc2c(c1)nc1ccccc1[n+]2CC	2%	22%	20.3%	7%	33%	48.6%	2%	27%	41.4%	2%	9%	56.4%	6%	36%	24.3%	-4%	20%	44.2%
CC(=O)O[C@]1(C(C)=O)CC[C@H]2[C@@H]3C[C@H](C)C4=CC(=O)NCC[C@]4(C)[C@H]3CC[C@@]21C	0%	87% (active)	93.2% (active)	20%	91% (active)	94.6% (active)	-20%	90% (active)	88% (active)	6%	81% (active)	90.1% (active)	14%	92% (active)	92% (active)	6%	90% (active)	94.5% (active)
